Results from PubChem BioAssay AID540333 (Southern Research Specialized Biocontainment Screening …, 2011).
Among all 10,000 compounds or so, about 320 (3.2%) were called active. The entries come from a sample that favours actives as a whole. A number with no mark means an inactive call. Rule as the data show it: active = CPE inhibition mostly above about 9.1% (no sharp cut-off); inactive = mostly below about 7.2%.

Assay: Dengue virus cytopathic effect inhibitors, cell-based, CPE readout, HTS (AID 540333)
Conditions: Dengue virus CPE inhibition in host cells, at 20 µM; stronger effect = higher value

Row | Compound | CPE inhibition
1 | O=C1C2C3C=CC(c4ccccc4)(C2C(=O)N1c1cccc(Cl)c1)C1C(=O)N(c2cccc(Cl)c2)C(=O)C31 (stereo not given) | 25.2% (active)
2 | COc1cc(OC)c(C(=O)OC(C)C(=O)Nc2cccc(C(F)(F)F)c2)cc1OC (stereo not given) | inactive
3 | COc1cccc(-c2c(-c3cc(OC)cc(OC)c3)n(C)c3ccc(-c4cccc5[nH]ccc45)cc23)c1 | 4.01%
4 | C[C@H](NC(=O)c1ncn(C)c1C(=O)N[C@@H](C)c1ccccc1)c1ccccc1 | 0.505%
5 | Cc1cc(C)nc(N/N=C/C2=C(N3CCOCC3)C(=C/c3ccccc3)/CC2)n1 | 9.78% (active)
6 | Cc1cccc(CC(=O)N2CCN=C2SCc2ccc([N+](=O)[O-])cc2)c1 | inactive
7 | Cc1ccc(C(c2nnnn2C2CCCC2)N2CCc3ccccc32)cc1 (stereo not given) | 18.1% (active)
8 | CC1CC(C)CN(C(=O)C(NS(=O)(=O)c2ccc(Br)s2)c2ccccc2)C1 (stereo not given) | 24.6% (active)
9 | Nc1ccc(-n2nnnc2CN2CCOCC2)cc1 | 0.25%
10 | CCOC(=O)c1c(C)[nH]c(C(=O)COC(=O)[C@H](C)NC(=O)c2ccccc2Cl)c1C | 0.24%
11 | CCNC(=O)c1cc(Cl)ccc1OC | 0.845%
12 | N#C/C(=C\c1cn(Cc2cccc(F)c2)c2ccccc12)C(=O)NCc1ccco1 | 0.23%
13 | COC(=O)c1ccc(Oc2c(Cl)cccc2[N+](=O)[O-])cc1 | 0.625%
14 | CCCSc1nnc(CNC(=O)C23CC4CC(CC(C4)C2)C3)n1Cc1ccccc1 | 7.14%
15 | Cc1ccc(NC(=S)NC(C)CCc2ccccc2)cc1C (stereo not given) | 19.3% (active)
16 | Cc1ccc(/C=C/C(=O)OCC(=O)Nc2ccccc2Sc2ccccc2)cc1 | inactive
17 | CS(=O)(=O)N(CC(=O)N/N=C/c1ccco1)c1ccccc1Br | 0.19%
18 | Cc1cc(C)cc(NC(=O)C(OC(=O)c2ccc([N+](=O)[O-])o2)c2ccccc2)c1 (stereo not given) | 0.445%
19 | CCCCCCCNC(=O)C1(CC2CC(c3cccc(Br)c3)=NO2)CCN(C(=O)Cc2ccc(F)cc2)CC1 (stereo not given) | 21.7% (active)
20 | O=C(Nc1cccc(Cl)c1)c1ccc(Cn2cc(Cl)cn2)cc1 | inactive

Row | Compound | CPE inhibition
21 | Cc1ccc(Nc2ccc(C(=O)NCCc3ccccc3)cn2)cc1 | 0.525%
22 | Cc1ccc(S(=O)(=O)N(CC(=O)Nc2ccccc2-c2ccccc2)c2ccc(C)cc2C)cc1 | 10.8%
23 | Cc1ccc(Cn2c(SCC(=O)N3CC(=O)Nc4ccccc43)nc3ccccc3c2=O)cc1 | 22.3% (active)
24 | N=C1SC(c2ccccc2)C(=O)N1c1ncc(Cc2ccccc2)s1 (stereo not given) | 0.6%
25 | CC(=O)Oc1ccccc1C1=NN(C(=O)/C=C/c2ccccc2)C(c2ccccc2)C1 (stereo not given) | 8.09%
26 | Cc1ccc(NC(=O)CNc2ccc(Cl)cc2F)cc1 | 0.58%
27 | CCCCCCCCNC(=O)/C(C#N)=C/c1ccc(SC)cc1 | 0.185%
28 | O=C(NCC1CCCO1)C(c1cccs1)N(Cc1ccccc1)C(=O)c1ccc(-c2ccccc2)[nH]1 (stereo not given) | 8.12%
29 | Cc1ccc(/C=C2\SC(=S)N(CCC(=O)NNS(=O)(=O)c3ccc(C)cc3)C2=O)cc1 | 0.18%
30 | CCN(CC)c1ccc(/C=N/NC(=S)NCc2ccccc2)c(O)c1 | inactive
31 | CCC(=O)NC(NC(=S)Nc1ccccc1Br)C(Cl)(Cl)Cl (stereo not given) | 0.015%
32 | COc1ccc(C2CC(c3ccccc3)=NN2C(=O)COC(=O)C2CC2)cc1 (stereo not given) | 1.49%
33 | C=CCNC(=O)C12CCC(C)(C(=O)C1Br)C2(C)C (stereo not given) | 0.36%
34 | Cc1cc(C)cc(-n2c(SCC(=O)Nc3cccc(S(=O)(=O)NC4=NCCCCC4)c3)nc3ccccc3c2=O)c1 | 0.54%
35 | COC(=O)c1c(NC(=O)CN2CCC3(O)CCCCC3C2c2ccccc2OC)sc(C)c1C (stereo not given) | 2.39%
36 | O=c1c2ccccc2sc2ccc(Cl)cc12 | 0.48%
37 | CC[C@@]12C(=O)N(c3ccccc3)C(=O)N1[C@H](c1ccc(Br)cc1)[C@@H]1C(=O)N(C(C)(C)C)C(=O)[C@@H]12 | 5.79%
38 | CC(=O)CC[C@@H](C)O[C@@H]1OC(C)[C@H](O)CC1O (stereo not given in full) | 0.175%
39 | CC[C@@]12C(=O)N(c3cccc(Br)c3)C(=O)N1[C@H](c1cccc(C)c1)[C@@H]1C(=O)N(Cc3ccccc3)C(=O)[C@@H]12 | 12.7% (active)
40 | COC(=O)c1ccccc1NC(=S)N(Cc1ccc2c(c1)OCO2)Cc1cc2ccc(OC)cc2[nH]c1=O | 23.8% (active)

Row | Compound | CPE inhibition
41 | Cc1cc(C)nc(NC(=NCCc2c[nH]c3ccccc23)NC(=O)Nc2ccccc2)n1 | 13.5% (active)
42 | COc1ccc(CCNC(=O)COc2ccc(S(=O)(=O)NC3CCCCC3)cc2Cl)cc1OC | 2.27%
43 | COc1ccc(C)cc1NC(=O)C(OC(=O)c1cc(C)oc1C)c1ccccc1 (stereo not given) | 1.23%
44 | CCOC(=O)CC1C(=O)NCCN1C(=S)Nc1ccccc1 (stereo not given) | 0.585%
45 | Cc1ccc(O)c(-c2cc(C(=O)Nc3ccc(S(=O)(=O)Nc4nc(C)cc(C)n4)cc3)[nH]n2)c1 | inactive
46 | CCOC(=O)/C=C/[C@H]1CC(c2ccccc2)(c2ccccc2)CO1 | 0.15%
47 | COc1ccc(CCC(=O)OCC(=O)Nc2ccc(C)c(S(=O)(=O)N(C)C)c2)cc1 | 0.745%
48 | COc1ccc(-c2nc(NC(=O)c3ccc(OCC(=O)Nc4ccc(F)cc4)c(OC)c3)sc2C)cc1 | 12.6% (active)
49 | CCc1ccc(OC(C)c2nnc(SCC(=O)Nc3ncccc3C)n2C)cc1 (stereo not given) | 0.355%
50 | O=[N+]([O-])c1cccc(N/N=C/c2cccc3ccccc23)c1 | 0.555%
51 | Cc1cccc(C)c1-n1c(SCC(=O)N2CC(=O)Nc3ccccc32)nc2ccccc2c1=O | 1.7%
52 | Cc1cnc(C(=O)OCC(=O)Nc2cccc(S(=O)(=O)N3CCCCC3)c2)cn1 | inactive
53 | C/C(=N\Nc1ncc(Cl)cc1Cl)c1ccc(S(=O)(=O)NCc2ccco2)cc1 | inactive
54 | O=[N+]([O-])c1ccc(-c2nnc(-c3ccccc3)c(NCCCO)n2)cc1 | inactive
55 | CCN1C(=O)[C@H]2[C@@H](c3ccc(-c4ccc(Cl)c(Cl)c4)cc3)N3CCCC[C@@]3(C(=O)OC)[C@H]2C1=O | 15.9% (active)
56 | CCCc1nc2c(c(=O)c3ccccc3n2C)c(=O)n1-c1ccc(F)cc1 | 1.89%
57 | CCN(Cc1ccccc1)c1ccc(/C=N/NC(=S)NC(C)C)cc1 | 30.1% (active)
58 | CNC(=S)N(CCc1ccc(OC)c(OC)c1)Cc1cc2c(C)cc(C)cc2[nH]c1=O | inactive
59 | CC1CN(CC(=O)Nc2ccccc2Sc2ccccc2)CC(C)O1 (stereo not given) | 0.145%
60 | Cc1cccc(CN2CCc3c(OCC(=O)N4CCCc5ccccc54)cccc3C2=O)c1 | 4.05%
